Results published in PubChem BioAssay AID1416 (The Scripps Research Institute Molecular Screening Center, 2008).
Out of some 220,000 compounds screened, about 370 (0.17%) were called active.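 How the source made its calls: active means inhibition above the mean inhibition of all tested compounds plus 3 SD, set separately per screening campaign (cut at about 2.9% in these data); inactive means the rest.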 Only a selection was taken, and actives are over-represented in it overall.

What follows are molecules tested against Eukaryotic translation initiation factor 2-alpha kinase 3 (Homo sapiens) (UniProt Q9NZJ5) (assay: block of dimerizer-induced PERK translation repression, primary screen, PERK inhibitor project, CHO PERK-DD cells, SEAP luminescence, HTS (AID 1416;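 further: PERK kinase domain activated by AP20187 dimerizer at 100 nM; 0% = DMSO with dimerizer and 100% = rapamycin at 8.4 µM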)). Details: CHO PERK-DD fusion, SEAP luminescence translation reporter; at 5.6 µM; active compounds read high.
Sequence of Eukaryotic translation initiation factor 2-alpha kinase 3 (Homo sapiens) (Q9NZJ5 whole entry, looked up, the tested form may be a part): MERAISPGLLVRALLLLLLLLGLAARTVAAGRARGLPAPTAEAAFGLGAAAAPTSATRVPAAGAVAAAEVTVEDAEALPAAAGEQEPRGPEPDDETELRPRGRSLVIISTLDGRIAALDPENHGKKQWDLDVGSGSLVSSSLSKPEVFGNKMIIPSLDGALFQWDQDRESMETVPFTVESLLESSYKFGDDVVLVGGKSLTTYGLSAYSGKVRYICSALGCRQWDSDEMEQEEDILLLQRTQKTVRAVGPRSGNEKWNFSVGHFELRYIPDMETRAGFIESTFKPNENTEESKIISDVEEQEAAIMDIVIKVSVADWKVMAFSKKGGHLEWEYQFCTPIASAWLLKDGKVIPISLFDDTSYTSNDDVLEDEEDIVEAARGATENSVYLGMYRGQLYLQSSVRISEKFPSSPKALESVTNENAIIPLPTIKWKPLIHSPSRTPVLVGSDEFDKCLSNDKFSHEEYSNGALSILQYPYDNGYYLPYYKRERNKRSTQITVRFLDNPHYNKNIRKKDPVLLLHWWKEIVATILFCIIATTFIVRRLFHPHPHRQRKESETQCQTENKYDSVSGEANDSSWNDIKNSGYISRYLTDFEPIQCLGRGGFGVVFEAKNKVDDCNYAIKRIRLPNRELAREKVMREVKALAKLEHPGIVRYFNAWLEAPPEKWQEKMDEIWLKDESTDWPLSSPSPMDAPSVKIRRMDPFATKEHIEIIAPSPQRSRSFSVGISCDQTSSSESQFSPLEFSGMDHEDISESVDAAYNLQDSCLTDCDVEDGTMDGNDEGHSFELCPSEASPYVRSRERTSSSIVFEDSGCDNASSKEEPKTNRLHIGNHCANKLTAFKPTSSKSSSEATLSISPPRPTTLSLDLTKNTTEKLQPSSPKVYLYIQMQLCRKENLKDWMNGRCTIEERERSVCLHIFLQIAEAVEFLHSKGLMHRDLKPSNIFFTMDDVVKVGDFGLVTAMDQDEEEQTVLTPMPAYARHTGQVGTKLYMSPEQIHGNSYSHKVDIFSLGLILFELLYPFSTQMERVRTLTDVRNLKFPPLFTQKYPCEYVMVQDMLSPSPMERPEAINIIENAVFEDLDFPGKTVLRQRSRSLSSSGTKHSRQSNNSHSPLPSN

SMILES | inhibition
CSc1sc(C(=O)NC(=O)NCc2cccnc2)c(C)c1-c1ccon1 | -0.78% (inactive)
Cc1nnc(SCC(=O)Nn2cnnc2)s1 | 0.16% (inactive)
CCCCc1nnc(NC(=O)CSc2nc(N)cc(=O)[nH]2)s1 | 0.08% (inactive)
CC1CC(=S)Nc2ccccc2N1Cc1ccccc1 (stereo not drawn) | 0.04% (inactive)
CCOC(=O)Cc1ncccc1C(=O)Nc1ccc(OC(F)(F)F)cc1 | 0.3% (inactive)
CC(=O)N1CCN(S(=O)(=O)c2ccc(C)c([N+](=O)[O-])c2)C1C(C)C (stereo not drawn) | 0.34% (inactive)
NCC(=O)c1cccc2ccc[n+]([O-])c12 | -0.12% (inactive)
COc1cc(NS(=O)(=O)c2ccc(NC(=O)CN3C(=O)c4ccccc4C3=O)cc2)ncn1 | 2.32% (inactive)
Cc1c(-c2ccccc2)cn2c1-c1ccc(C)n1CC2 | 0.83% (inactive)
Cc1nn(Cc2ccccc2Cl)c(C)c1NC(=O)Cn1nc([N+](=O)[O-])c(Cl)c1C | -0.58% (inactive)
COc1ccc(C(F)(F)F)cc1N/C=C\c1nnnn1-c1ccc(C)cc1 | 1.24% (inactive)
CC(=O)Nc1cccc(/C(C)=N/NC(=O)c2c(-c3ccccc3Cl)noc2C)c1 | -0.07% (inactive)
COc1ccc2[nH]c3ccc(OC)cc3c2c1 | -0.09% (inactive)
COc1ccc(Oc2c(Cl)cnn(-c3ccccc3)c2=O)cc1 | 0.39% (inactive)
O=C(Cn1cnc2ccccc21)N/N=C/c1ccco1 | -0.07% (inactive)
CC(NS(=O)(=O)c1ccccc1)c1n[nH]c(=S)n1-c1ccccc1 (stereo not drawn) | 3.52% (active)
COc1ccc2[nH]c(=O)c(CNc3ccc(C)c(C)c3)cc2c1 | 0.88% (inactive)
O=C(Nc1cccnc1)c1cc([N+](=O)[O-])ccc1Cl | 1.12% (inactive)
Cc1cc(C)n(CC(O)CN(c2ccccc2)S(=O)(=O)c2ccc3ccccc3c2)n1 (stereo not drawn) | 0.84% (inactive)
Cc1cccc(C)c1NC(=O)Nc1ccccc1-n1ccnc1 | 1.72% (inactive)
c1nc(COc2nsnc2N2CCOCC2)cs1 | 0.89% (inactive)
CC(=O)NCC(=O)N(Cc1ccco1)C1(C(=O)NC2CCCC2)CCCCC1 | 0.44% (inactive)
CCOCCCNC(=O)Cc1cc(=O)[nH]c(=O)[nH]1 | 3.08% (active)
COc1ccccc1Cn1c(C)nnc1-c1cnn(C)c1N | 0.89% (inactive)
C=CCSc1nc(N)cc(=O)[nH]1 | 2.99% (active)

SMILES | inhibition
CC(CO)(CO)NC(=O)c1ccc(=O)[nH]n1 | 1.5% (inactive)
CCOc1c(Br)cc(/C=C2\C(=O)N(CCC#N)N=C2C)cc1OC | 1.06% (inactive)
O=C(NC(=O)c1cc(OCC(F)(F)F)ccc1OCC(F)(F)F)Nc1ccccc1 | 0.87% (inactive)
O=C(NCCc1ccc(F)cc1)c1n[nH]c2ccccc12 | 0.75% (inactive)
O=C(Nc1ccc2cn[nH]c2c1)c1ccc(S(=O)(=O)N2CCOCC2)cc1 | 1.2% (inactive)
O=[N+]([O-])c1ccc2c(c1)C(N1CCOCC1)/C(=C/C1(O)CCCCC1)O2 (stereo not drawn) | -1.29% (inactive)
CC(C)CNC(=O)CC(NCC(C)C)C(=O)O (stereo not drawn) | 0.39% (inactive)
COC(=O)C1=C(C)NC(=O)CC1c1ccccc1OC (stereo not drawn) | 0.25% (inactive)
CCN1CCN(C(=O)CCN2C(=O)c3ccccc3C2=O)CC1 | 1.42% (inactive)
CCOc1ccc(S(=O)(=O)Nc2nccs2)cc1 | 1.47% (inactive)
COc1ccccc1-n1c(-c2cc(-c3ccco3)[nH]n2)n[nH]c1=S | 1.16% (inactive)
CC(=O)c1cc2c(cc1N)OCO2 | 4.03% (active)
COc1c(N2CCN(C(=S)Nc3ccccc3F)C(C)C2)c(F)cc2c(=O)c(C(=O)O)cn(C3CC3)c12 (stereo not drawn) | 1.87% (inactive)
Cc1ccc(NNC(=O)C2CCC2)cc1C | 0.43% (inactive)
O=C(NNC(=O)C1CCN(c2ncccn2)CC1)c1ccccc1 | 1.78% (inactive)
CCOC(=O)c1ccc(COC(=O)CCc2nc(-c3ccccc3)c(-c3ccccc3)o2)cc1 | -0.32% (inactive)
Cc1nnc(SCC(=O)NC2CCCC2)s1 | 3.36% (active)
N#CC1=C(N)N(c2ccc(F)cc2)C(=O)C1 | 0.76% (inactive)
CC(C)N1CCC(=NNc2ccc([N+](=O)[O-])cc2S(=O)(=O)N2CCOCC2)CC1 | 1% (inactive)
C=C(C)C1CC=C(C)/C(=N\NC(=O)CNc2ccccc2OC)C1 (stereo not drawn) | 0.13% (inactive)
O=S(=O)(Nc1ncccn1)c1ccc(NS(=O)(=O)c2cccc(Cl)c2Cl)cc1 | 0.64% (inactive)
COc1ccc(-n2c(C)nn(CC3CC3)c2=O)cc1 | 0.52% (inactive)
c1ccc(COc2nsnc2N2CCOCC2)cc1 | 1.4% (inactive)
C=CCSc1nc2ccccc2[nH]1 | -0.36% (inactive)
Cc1cc(Cl)ccc1OCCCC(=O)NCc1ccccn1 | 0.34% (inactive)

SMILES | inhibition
CN(C)c1ccc(NC(=O)CSc2n[nH]c(-c3ccco3)n2)cc1 | -0.7% (inactive)
CC(C)C[C@H](NC(=O)NCCc1ccc(Cl)cc1)C(=O)O | 3.16% (active)
CN(C)S(=O)(=O)c1cccc(NC(=S)NCc2ccc3c(c2)OCO3)c1 | -0.05% (inactive)
Cc1cc(NC(=O)COC(=O)COc2ccc(Cl)cc2C)c([N+](=O)[O-])cc1C | 0.97% (inactive)
CSCC[C@H](NC(=O)NCCc1ccc(F)cc1)C(=O)O | 0.4% (inactive)
O=C1COc2ccc(C(=O)COC(=O)c3cccnc3Cl)cc2N1 | 0.94% (inactive)
Cc1ccc2cc(C)c(N3CCC(C)CC3)nc2c1 | 1.08% (inactive)
CSc1ccccc1C(=O)NCc1ccccc1 | 1.84% (inactive)
Cc1ccc(C)c(NC(=S)NNC(=S)Nc2ccc(C(C)C)cc2)c1 | 0.16% (inactive)
Cc1noc(C)c1C(=O)OCC(=O)N1CCN(S(=O)(=O)c2ccc3ccccc3c2)CC1 | 1.94% (inactive)
Cc1ccccc1-n1nc(C)c2cc(C(=O)NC3CC3)sc21 | -1.39% (inactive)
CC(=O)NC1=NN(C(C)=O)C(C)(c2ccc(C)cc2)S1 (stereo not drawn) | 0.26% (inactive)
CCOCCn1c(-c2ccccc2)nc2ccccc21 | -1.39% (inactive)
O=[N+]([O-])c1ccccc1NCc1ccccc1Cl | 0.13% (inactive)
Cc1cc(NC(=O)/C=C/C(=O)N(c2ccccc2C)C(C(=O)NC2CCCC2)c2ccc(F)cc2)no1 (stereo not drawn) | 2.4% (inactive)
COc1ccc(CN2CCCC(CNC(=O)c3ccc(F)cc3)C2)cc1OC (stereo not drawn) | 0.78% (inactive)
Cc1ccc(SCCC(=O)Nc2cc(C)on2)cc1 | 1.3% (inactive)
CC1CN(C2CCN(C(=O)COc3ccccc3)CC2)CC(C)O1 (stereo not drawn) | 0.89% (inactive)
CCOc1ccc(CCNC(=O)C(CC)n2nc(C)n3c(cc4sccc43)c2=O)cc1OCC (stereo not drawn) | -0.56% (inactive)
O=C(Nc1ccc2c(c1)C(=O)OC2)Nc1cccc2ccccc12 | 1.57% (inactive)
CN(C)/C=C(/C(=O)c1ccc(Cl)c(Cl)c1)c1nnnn1-c1ccccc1 | 1.85% (inactive)
C#CCNC(=O)C1=C[C@@H](c2ccccc2)[C@H](CCCO)[C@@H](OCC)O1 | 0.82% (inactive)
COC(=O)[C@H](C)NC(=O)Nc1ccc(OC(F)(F)F)cc1 | -0.1% (inactive)
CC(=O)NCc1ccc(S(=O)(=O)NC2CCN(Cc3ccccc3)CC2)cc1 | 1.04% (inactive)
Cc1cccc(C)c1NC(=S)N(Cc1cccnc1)Cc1ccccc1Cl | -0.05% (inactive)

SMILES | inhibition
CN1CCN(CCC(=O)N/N=C/C=C2\N(C)c3ccccc3C2(C)C)CC1 | 0.12% (inactive)
O=S(=O)(c1ccc(NC(=S)NN=C(C2CC2)C2CC2)cc1)N1CCOCC1 | 1.01% (inactive)
CCC1(C)Cc2c(sc3nc(SC)[nH]c(=O)c23)CO1 (stereo not drawn) | -0.25% (inactive)
CCSc1ccccc1C(=O)NCc1ccc(OC)cc1 | 0.41% (inactive)
O=c1c2sccc2nc(SCc2cc(=O)n3ccccc3n2)n1-c1ccc(Br)cc1 | -1.2% (inactive)
O=C(O)/C=C\C(=O)Nc1ccc(OCc2ccccc2)cc1 | 1.09% (inactive)
CC1=NN(C(C)C)C(=O)C1 | 0.1% (inactive)
O=c1[nH][nH]c(=O)c2cc(N3CCCC3)ccc12 | 0.69% (inactive)
COc1cccc(C2SCC(=O)N2c2cccc(C)c2)c1OC (stereo not drawn) | 0.28% (inactive)
COc1ccc(NC(=S)Nc2ccc(S(N)(=O)=O)cc2)c(C)c1 | 1.02% (inactive)
COc1ccc2[nH]c(=S)cc(C)c2c1 | 3.26% (active)
CS(=O)(=O)N(CC(=O)Nc1ccc(F)cc1F)c1cccc([N+](=O)[O-])c1 | 1.41% (inactive)
CCc1ccc(N(CC(=O)Nc2sc3c(c2C(=O)OC)CCCC3)S(C)(=O)=O)cc1 | 0.54% (inactive)
CN(Cc1ccccn1)Cc1nc(-c2ccc(Cl)cc2)no1 | 0.32% (inactive)
Cc1ccc(OCc2n[nH]c(=S)n2-c2ccc(C)cc2)cc1 | 0.51% (inactive)
CCN(CC)CCOC(=O)c1ccc(NC(=O)CNC(=O)c2ccccc2)cc1 | 2.02% (inactive)
O=[N+]([O-])c1ccc2c(c1)C(O)n1nc(-c3ccccc3)nc1S2 (stereo not drawn) | 1.41% (inactive)
CCOC(=O)CSc1nc2sc3c(c2c(=O)[nH]1)CC(C)(C)OC3 | 2.96% (active)
Cc1cc(=O)[nH]c(N/N=C/c2c(C)nn(-c3ccccc3Cl)c2Cl)n1 | 0.41% (inactive)
Cc1c(C=O)n(C)n(-c2ccccc2)c1=O | 0.28% (inactive)
O=C(Nc1ccccc1)OCc1cn(-c2ccc(Cl)cc2)nn1 | 1.21% (inactive)
O=C(COc1ccc([N+](=O)[O-])cc1Cl)Nn1cnnc1 | 0.99% (inactive)
CC(C)CNC(=O)C(=O)Nc1ccc(N(C)C)cc1 | 0.89% (inactive)
